Source: PubChem BioAssay AID1851 (National Center for Advancing Translational Sciences (NCATS), 2009)
In all, about 16,000 compounds went through this assay and about 2,600 (16%) were called active. Not shown: some 20% with an inconclusive outcome. Calls follow the shape of the dose curve; as a rule, active = well fitted curve in the direction sought with a large enough effect; inconclusive = small, poorly fitted or top-dose-only effect, or effect the other way; inactive = no such curve, though single readings can be large or run the other way. These entries were drawn from the full list.

Molecular target: Cytochrome P450 2D6 (Homo sapiens) (UniProt P10635)
Sequence (P10635 whole entry, looked up): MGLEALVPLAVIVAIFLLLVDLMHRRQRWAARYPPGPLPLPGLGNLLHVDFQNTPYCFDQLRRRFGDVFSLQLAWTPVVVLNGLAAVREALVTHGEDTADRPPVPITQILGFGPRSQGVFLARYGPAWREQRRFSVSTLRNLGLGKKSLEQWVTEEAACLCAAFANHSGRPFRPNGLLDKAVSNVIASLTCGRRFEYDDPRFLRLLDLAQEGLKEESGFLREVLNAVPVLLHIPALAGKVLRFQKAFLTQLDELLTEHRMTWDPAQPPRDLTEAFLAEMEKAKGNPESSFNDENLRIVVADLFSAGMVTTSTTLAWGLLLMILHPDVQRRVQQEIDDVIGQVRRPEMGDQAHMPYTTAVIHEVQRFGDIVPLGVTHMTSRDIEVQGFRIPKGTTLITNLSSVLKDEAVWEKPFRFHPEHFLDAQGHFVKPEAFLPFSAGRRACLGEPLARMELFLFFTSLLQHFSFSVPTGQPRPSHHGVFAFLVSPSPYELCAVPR
Test: Cytochrome panel assay with activity outcomes
Conditions: recombinant CYP, pro-luciferin dealkylation, luminescence, p450-cyp2d6; series mostly up to 57.1 µM; activity, negative = inhibition: at the top concentration
% is scaled to controls: 0 for no effect and ±100 for the full control effect.

SMILES	activity, negative = inhibition	AC50
Cc1cc(N2C(=O)C(O)=C(C(=O)c3ccco3)C2c2ccc(O)cc2)no1 (stereo not drawn)	-0.185% (inactive)	
N#CCCn1c(=O)c(CCc2ccccc2)nc2cnc(Nc3ccccc3)nc21	10.8% (inactive)	
Brc1ccc(-c2nnc(-c3ccccc3)c(N3CCSCC3)n2)cc1		inactive
Oc1ccccc1C1Nc2cccc3cccc(c23)N1		10 µM (active)
CC(=O)Nc1sc2c(c1CN1CCN(C)CC1)CCCC2		12.6 µM (active)
CCC(=S)/C=C1\Sc2ccc3ccccc3c2N1CCCS(=O)(=O)O	17.6% (inactive)	
CCOC(=O)C1CCCN(C(=O)c2cc3nc(-c4ccc5c(c4)OCO5)cc(C(F)(F)F)n3n2)C1 (stereo not drawn)	-22.8% (inactive)	
COCC(=O)N(C)c1nnc(-c2ccc([N+](=O)[O-])cc2)s1	6.42% (inactive)	
CN(C(=O)CN(CCO)CC(=O)N(C)C(C)(C)Cc1ccccc1)C(C)(C)Cc1ccccc1		3.16 µM (active)
COc1ccc(Nc2ncc3c(n2)CC(c2ccc(C)cc2)CC3=O)cc1 (stereo not drawn)	-9.28% (inactive)	
CC(=O)NCCC(=O)Nc1sc2c(c1-c1nc3ccccc3[nH]1)CCCC2	-28.3% (inactive)	
C[C@@H](NCc1cc(Br)cc2[nH]c(=O)c(=O)[nH]c12)P(=O)(O)O	-8.92% (inactive)	
O=S1(=O)[C@H]([C@H]2CC3c4ccccc4C2c2ccccc23)[C@@H](N2CCCCC2)[C@@H]1c1ccccc1		3.16 µM (active)
CN(C)S(=O)(=O)Oc1ccsc1C(=O)Nc1ccc(Cl)cc1		22.4 µM (active)
CCCNC(=O)Nc1ccc2c(c1)nc(C)n2C	8.71% (inactive)	
O=C1C(=O)c2ccccc2C(O)=C1C1CCC(c2ccc(Cl)cc2)CC1 (stereo not drawn)		inactive
CNc1cc(CS(=O)c2ccccc2)nc(-c2ccccc2)n1 (stereo not drawn)	-6.79% (inactive)	
Cc1cc2c(cc1S(N)(=O)=O)S(=O)(=O)CCC2	5.14% [at 25.6 µM] (inactive)	
COc1cc(CC(=O)O)c(C(C)=O)cc1OC	-1.85% (inactive)	
Cc1ccc2c(c1)N(CC(=O)NC1CCCc3ccccc31)C(=O)CO2 (stereo not drawn)		12.6 µM (active)
CC(C)CC(=O)Nc1sc2c(c1C#N)CC(C)(C)NC2(C)C		7.94 µM (active)
CC(=O)N1CCC2(CCCN(C(c3ccccc3)c3ccccc3)C2)CC1		7.94 µM (active)
CNc1c2c(nn1C)CCCC2	-19.9% (inactive)	
COC(=O)[C@@H]1CC[C@H](C)[C@@H](c2ccc(C)cc2)N1C(=O)c1ccc(/C=N\OC[C@@H](O)COCc2ccco2)cc1	-0.0575% [at 11.4 µM] (inactive)	

SMILES	activity, negative = inhibition	AC50
COc1ccccc1COC(=O)Nc1c(C)nn(C)c1Cl	13.3% (inactive)	
N#C[C@@H](N=Nc1ccccc1C(=O)O)C(N)=O	-0.182% [at 11.4 µM] (inactive)	
COc1ccc(/C=C2\OC(=O)c3c(OC)cccc32)cc1OC	-3.99% (inactive)	
CCCC/C=C/C(NC(=O)c1cccs1)c1ccccc1 (stereo not drawn)	1.02% (inactive)	
COCCn1c(=O)c(-c2ccccc2)nc2cnc(Oc3cccc(Cl)c3)nc21	-2.41% (inactive)	
Cc1ccc2c(c1)N[C@H](c1ccc(C(=O)O)cc1)c1cccn1-2	-2.93% [at 11.4 µM] (inactive)	
COc1ccc(-c2nc3cnc(N(C)C)nc3n(Cc3cccs3)c2=O)cc1	0.378% (inactive)	
Cc1[nH]n(C(C)(C)C)c(=O)c1Sc1ccc(Cl)cc1	-25.3% (inactive)	
COc1ccc(NC(C)=O)cc1NC(=O)CN1CCN(C2c3ccccc3-c3ccccc32)CC1		15.8 µM (active)
C[C@@H](CCc1ccc(O)cc1)NCCc1ccc(O)c(O)c1	-10.3% [at 25.6 µM] (inactive)	
Cc1cccc(C(=O)c2ccccc2C(=O)O)c1O	13.6% (inactive)	
CN1CCC(=C2c3ccccc3Sc3ccccc32)CC1		3.98 µM (active)
CC1CCCC(NC(=O)C2CCN(S(=O)(=O)N3CCC4(CC3)OCCO4)CC2)C1C (stereo not drawn)	-11.3% (inactive)	
COc1ccc(O)c(/C=N/NC(=O)c2ccc(OCc3cccc(Br)c3)cc2)c1	-5.88% (inactive)	
COc1cc(/C=C(/NC(=O)c2ccccc2Cl)C(=O)O)cc(OC)c1OC	3.9% (inactive)	
C[C@](N)(C(=O)O)c1ccc(-c2nn[nH]n2)cc1	-0.522% (inactive)	
O=C1Nc2ccccc2C1=Nc1cccc2ncccc12	-4.91% [at 11.4 µM] (inactive)	
COC(=O)c1ccc(-n2cncn2)c(F)c1	-6.15% (inactive)	
O=C(O)c1cc(=O)c2ccc(Cl)cc2[nH]1	12.4% (inactive)	
COC(=O)CCC(=O)NNC(=O)CCCOc1ccc(Cl)cc1Cl	-7.11% (inactive)	
CCO[P@]1(=O)OC[C@@H]2O[C@H](n3cnc4c(N)ncnc43)[C@H](O)[C@@H]2O1	4.83% [at 11.4 µM] (inactive)	
O=C(Nc1cccc(F)c1)N1CC[C@@]2(CCCN(C(=O)c3cnccn3)C2)C1	-0.771% (inactive)	
CN1C(=C2C(=O)OC(C)(C)OC2=O)Sc2ccccc21	-17.7% (inactive)	
COc1ccc(Cc2ccccc2C(=O)O)c2ccccc12	11.8% [at 11.4 µM] (inactive)	

SMILES	activity, negative = inhibition	AC50
CCOC(=O)N1CCN(C(=O)CSCc2ccc(Cl)cc2)CC1	-16% (inactive)	
CO[C@H]1COC(=O)[C@@H](Cc2ccccc2)NC(=O)[C@@H](C)COC(=O)C/C=C\[C@@H]1C	2.58% [at 11.4 µM] (inactive)	
CN(C)C(=N)N=C(N)N	-6.01% [at 25.6 µM] (inactive)	
CC(C)OC(=O)c1cc2ccccc2oc1=O	-6.6% (inactive)	
CN1CCN(CC(O)c2ccccc2)CC1 (stereo not drawn)	0.505% (inactive)	
CCC(=O)NC(Nc1sc2c(c1C(=O)OC)CCCC2)(C(F)(F)F)C(F)(F)F	2.09% (inactive)	
C[N@@+]1(Cc2ccc(Cl)c(Cl)c2)CCC[C@@H]1c1ccc[n+](Cc2ccc(Cl)c(Cl)c2)c1		3.16 µM (active)
O=C(NCc1cccnc1)c1sc2cc(Cl)ccc2c1Cl	-81.1% (inactive)	
COc1ccc(-c2cc(C(F)(F)F)nc(NCc3cccnc3)n2)cc1		31.6 µM (active)
O=C1C2=C(Nc3cc([N+](=O)[O-])ccc3N2)O[C@@H]1c1ccc([C@H]2OC3=C(Nc4ccc([N+](=O)[O-])cc4N3)C2=O)cc1	-7.54% [at 11.4 µM] (inactive)	
COCCCn1c(=S)[nH]c2ncccc2c1=O	-7.67% (inactive)	
O=C(NCCN1CCCCC1)c1ccc(I)cc1		10 µM (active)
Nc1nc2c(c(=O)[nH]1)N[C@H](CCNc1ccc(C(=O)O)cc1)CN2	1.76% [at 11.4 µM] (inactive)	
N=C(N)N1CCc2ccccc2C1	-1.24% [at 25.6 µM] (inactive)	
CC(C)Oc1ccc(CSC(=N)N)cc1		14.1 µM (active)
O=C(CNS(=O)(=O)c1ccc(Br)s1)N1CCC(N2CCCCC2)CC1		12.6 µM (active)
O=C(Nc1ccccc1)N1CCOCC1	-16.4% (inactive)	
Cc1nc2nc[nH]n2c(=O)c1NC(=O)CC12CC3CC(CC(C3)C1)C2	6.11% (inactive)	
Cc1cc(Oc2ccccc2)nc(-c2ccccc2)n1	-9.47% (inactive)	
Cc1nc2c(C)cccn2c1/C(O)=C1\C(=O)C(=O)N(CCN2CCOCC2)C1c1cccs1 (stereo not drawn)	17.2% (inactive)	
COc1cc(C2C(C#N)=C(N)N(Nc3ccccc3)C3=C2C(=O)CC(C)(C)C3)ccc1OCc1ccccc1 (stereo not drawn)	-12.7% (inactive)	
COC(=O)c1cc(C(=O)c2ccc(Cl)cc2Cl)cn1C	9.82% (inactive)	
Nc1c(S(=O)(=O)c2ccccc2)c2nc3ccccc3nc2n1Cc1ccco1		25.1 µM (active)
O=C(Nc1ccc(-c2cn3ccccc3n2)cc1)c1cc(Br)ccc1O	-3.93% [at 11.4 µM] (inactive)	

SMILES	activity, negative = inhibition	AC50
O=C(NNc1nc2ccccc2s1)C1CC1	-14.5% (inactive)	
COc1ccc(/C=C2\N=C(SC)N(C)C2=O)cc1	-32.1% (inactive)	
COc1ccc(-c2nnc(-c3ccc(OCC(C)C)cc3)o2)cc1	6.93% (inactive)	
Cc1ccc([C@@H](O)c2cnc(C)n2Cc2ccccc2)cc1		0.631 µM (active)
CCCCNC(=O)NC1C(NC(=O)NCCCC)N(C)C(=O)N1C (stereo not drawn)	-4.61% (inactive)	
Cc1ccc(S(=O)(=O)N(C)c2cc(S(=O)(=O)N3CCC(C)CC3)c(C)cc2C)cc1	-26.8% (inactive)	
CN(C)c1ncc2nc(-c3cc(F)cc(F)c3)c(=O)n(CCc3ccccc3)c2n1	-8.92% (inactive)	
O=S(=O)(c1ccccc1)N1CCC[C@@]2(CCN(c3ccccc3)C2)C1	-10.2% (inactive)	
CCOC(=O)N/N=C/c1ccccc1F	-9.33% (inactive)	
CCc1cc2c(nc1CC)CCN(CC/C(C)=N/O[C@@H]1O[C@H](COC(C)=O)[C@H](OC(C)=O)[C@H](OC(C)=O)[C@H]1OC(C)=O)C2		3.98 µM (active)
Cc1o[nH]c(=O)c1CC[C@H](N)C(=O)O	-9.63% (inactive)	
Cc1cc2ncn(/N=C/c3ccc([N+](=O)[O-])o3)c2cc1C	-17.6% (inactive)	
CCN1CCc2nc(NC(=O)CC(c3ccccc3)c3ccccc3)sc2C1		0.316 µM (active)
Cc1cccc(CNc2ncncc2-c2ccccc2C(F)(F)F)c1		12.6 µM (active)
CO[C@@H]1/C=C\O[C@]2(C)Oc3c(C)c(O)c4c(O)c(cc(O)c4c3C2=O)NC(=O)/C(C)=C\C=C/[C@H](C)[C@@H](O)[C@H](C)[C@H](O)[C@H](C)[C@H](OC(C)=O)[C@@H]1C	11.7% [at 11.4 µM] (inactive)	
CCn1c(SCC(=O)NC2CCCCC2)nnc1-c1cc2cccc(OC)c2o1	-23.6% (inactive)	
Cc1cc(NC(=O)NC(=O)c2ccc(F)cc2F)n[nH]1	-17.9% (inactive)	
CCOc1ccc(C(=O)Nc2ccccc2N2CCCC2)cc1		3.16 µM (active)
Cc1cc2ccccc2n1CCNC(=O)C1CCCC1		12.6 µM (active)
O=C(Nc1cccc(C(F)(F)F)c1)c1n[nH]c(Cn2cncn2)n1	-26.4% (inactive)	
Cc1cccc(OC2(c3ccccc3)OC(=O)c3ccccc32)c1C (stereo not drawn)	-6.72% (inactive)	
